Assay results: PubChem BioAssay (Tox21)
Inconclusive results are not listed. Activity calls are given as the source filed them. Unless noted, calls come from the whole dose curve; as a rule, active = well fitted curve in the direction sought with a large enough effect in the repeat runs; inconclusive = weak or mixed curves; inactive = no such curve, though single readings can be large; an effect the other way counts as inactive or inconclusive.

Assays:
[1] = molecular target: Estrogen receptor (Homo sapiens) (UniProt P03372); assay: qHTS assay to identify small molecule antagonists of the estrogen receptor alpha (ER-alpha) signaling pathway using the BG1 cell line in the presence of 0.1 nM 17-beta-estradiol (AID 1259244); note: nearly all actives have a fitted effect of over 50% in size
Chain of Estrogen receptor (Homo sapiens) (P03372 whole entry, looked up): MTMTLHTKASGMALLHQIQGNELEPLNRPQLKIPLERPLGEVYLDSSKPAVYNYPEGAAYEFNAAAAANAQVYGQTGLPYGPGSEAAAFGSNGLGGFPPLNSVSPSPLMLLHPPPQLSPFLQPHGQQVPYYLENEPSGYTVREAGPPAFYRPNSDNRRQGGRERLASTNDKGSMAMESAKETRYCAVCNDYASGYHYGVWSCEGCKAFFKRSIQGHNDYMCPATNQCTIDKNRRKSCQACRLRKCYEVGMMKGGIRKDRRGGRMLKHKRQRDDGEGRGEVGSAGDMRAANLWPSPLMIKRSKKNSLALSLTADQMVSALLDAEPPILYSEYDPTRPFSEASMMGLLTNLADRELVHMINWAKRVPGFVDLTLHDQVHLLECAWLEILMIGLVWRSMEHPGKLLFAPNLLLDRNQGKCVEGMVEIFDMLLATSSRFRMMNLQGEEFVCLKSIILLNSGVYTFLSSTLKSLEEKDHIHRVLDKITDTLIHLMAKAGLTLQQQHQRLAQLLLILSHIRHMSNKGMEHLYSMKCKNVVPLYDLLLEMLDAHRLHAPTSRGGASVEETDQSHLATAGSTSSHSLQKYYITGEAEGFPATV
Method in brief: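 VM7Luc4E2; 4xERE-luciferase; 0.1 nM E2 final; 22 h co-incubation, 37C; ONE-Glo luminescence after 30 min at room temperature.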

[2] = qHTS assay to identify small molecule phospholipidosis (PLD) inducers (AID 1259344; active = well fitted curve in the direction sought with a large enough effect; an effect the other way counts as inactive or inconclusive)
Method in brief: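 Quantitative HTS in HepG2: compound plus LipidTOX Red dye for 24 h, paraformaldehyde fixation with Hoechst 33342, widefield high-content imaging; amiodarone as positive and DMSO as negative control.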

[3] = qHTS assay to identify small molecule HDAC inhibitors - cell viability counter screen (AID 1259365); note: series mostly up to about 92 µM; nearly all actives have a fitted effect of over 50% in size
Method in brief: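 After overnight seeding at 1,500 cells per well, wild-type HCT-116 cultures took up compounds in DMSO for 2hr at 37 C. Viable cell content came from luminescence with CellTiter-Glo.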

[4] = qHTS assay to identify small molecule antagonists of the sonic hedgehog signaling (Shh) pathway - cell viability counter screen (AID 1259367); note: nearly all actives have a fitted effect of over 55% in size
Method in brief: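 Seed 3T3 Gli1-Luc cells at 2,000 per well; incubate 4 hr; add compound in DMSO, then conditioned medium; incubate at 37C with 5% CO2; add CellTiter-Fluor after 23 hr; read fluorescence 1 hr later.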

[5] = qHTS assay to identify small molecule agonists of the sonic hedgehog signaling (Shh) pathway (AID 1259368; calls by dose curve;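 note: NIH/3T3-derived 3T3Gli1-Luc cells carrying a stable Gli1-driven firefly luciferase reporter; series mostly up to about 92 µM; nearly all actives have a fitted effect of over 15% in size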)
Method in brief: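 Mouse fibroblast (NIH/3T3) reporter cells with stably integrated Gli1-Luc were treated 24 hr with compound; firefly luciferase luminescence served as the read-out.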

[6] = qHTS assay to identify small molecule antagonists of the sonic hedgehog signaling (Shh) pathway (AID 1259369; calls by dose curve; note: nearly all actives have a fitted effect of over 45% in size)
Method in brief: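 Conditioned medium drives Shh signalling in 3T3Gli1-Luc cells; compounds in DMSO co-applied, 24hr at 37 C, then luciferase luminescence.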

[7] = qHTS assay to identify small molecule agonists of the androgen receptor (AR) signaling pathway in the presence of an antagonist - cell viability counter screen (AID 1259379); note: nearly all actives have a fitted effect of over 25% in size; note: potency is the fitted concentration of half-maximal effect
Method in brief: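 A CellTiter-Fluor read-out measured viability of MDA-kb2 reporter cells (MMTV promoter with AR and GR response elements). Treatment: nilutamide 3.0uM final with compounds at 15 concentrations, 16 hr, 37C, 0% CO2.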

[8] = molecular target: Androgen receptor (Homo sapiens) (UniProt P10275); assay: qHTS assay to identify small molecule agonists of the androgen receptor (AR) signaling pathway in the presence of an antagonist (AID 1259381; calls by dose curve; note: nearly all actives have a fitted effect of over 15% in size)
Chain of Androgen receptor (Homo sapiens) (P10275 whole entry, looked up): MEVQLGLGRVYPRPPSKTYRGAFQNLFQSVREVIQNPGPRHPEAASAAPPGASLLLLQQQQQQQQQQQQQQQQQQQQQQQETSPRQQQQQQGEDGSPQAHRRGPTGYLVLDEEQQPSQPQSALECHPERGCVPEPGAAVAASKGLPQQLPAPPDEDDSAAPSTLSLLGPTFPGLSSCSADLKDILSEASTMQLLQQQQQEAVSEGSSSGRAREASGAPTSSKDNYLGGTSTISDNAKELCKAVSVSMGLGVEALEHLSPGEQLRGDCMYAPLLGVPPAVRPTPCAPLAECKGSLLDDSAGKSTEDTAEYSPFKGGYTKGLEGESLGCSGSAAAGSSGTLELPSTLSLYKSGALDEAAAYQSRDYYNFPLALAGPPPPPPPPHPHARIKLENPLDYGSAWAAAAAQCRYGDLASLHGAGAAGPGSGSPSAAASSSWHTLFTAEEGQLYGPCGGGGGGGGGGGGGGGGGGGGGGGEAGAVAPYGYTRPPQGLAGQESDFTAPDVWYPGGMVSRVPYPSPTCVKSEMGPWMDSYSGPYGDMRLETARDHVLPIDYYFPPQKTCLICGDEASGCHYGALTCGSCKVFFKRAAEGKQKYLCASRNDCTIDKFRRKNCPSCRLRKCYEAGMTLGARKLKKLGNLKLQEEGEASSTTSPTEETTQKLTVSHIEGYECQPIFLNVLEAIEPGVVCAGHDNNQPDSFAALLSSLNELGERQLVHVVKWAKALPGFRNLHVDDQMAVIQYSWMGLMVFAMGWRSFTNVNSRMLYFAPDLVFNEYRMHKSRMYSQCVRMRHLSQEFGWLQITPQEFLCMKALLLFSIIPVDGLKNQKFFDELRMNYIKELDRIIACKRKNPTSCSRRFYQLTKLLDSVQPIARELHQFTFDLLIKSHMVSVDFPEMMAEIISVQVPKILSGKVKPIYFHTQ
Method in brief: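 Using human MDA-kb2 cells with an MMTV promoter–luciferase construct (AR and GR response elements), agonist activity is scored under 3.0uM nilutamide (final) co-treatment; 16hr incubation, 37C, luminescence readout via ONE-Glo.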

[9] = molecular target: Estrogen receptor (Homo sapiens) (UniProt P03372); assay: qHTS assay to identify small molecule agonists of the estrogen receptor alpha (ER-alpha) signaling pathway in the presence of an antagonist (AID 1259383; calls by dose curve; note: top concentration of the series differs between compounds; nearly all actives have a fitted effect of over 15% in size)
Method in brief: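 Using VM7Luc4E2 cells seeded 24hr before treatment, antagonist ICI-182,780 (10.0nM final) was added, followed by compounds at 15 concentrations. Plates incubated 22hr; ONE-Glo luminescence quantified reporter activity.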

[10] = molecular target: Thyrotropin receptor (Homo sapiens) (UniProt P16473); assay: qHTS assay to identify small molecule antagonists of the thyroid stimulating hormone receptor (TSHR) signaling pathway (AID 1259385; calls by dose curve; note: nearly all actives have a fitted effect of over 20% in size)
Chain of Thyrotropin receptor (Homo sapiens) (P16473 whole entry, looked up): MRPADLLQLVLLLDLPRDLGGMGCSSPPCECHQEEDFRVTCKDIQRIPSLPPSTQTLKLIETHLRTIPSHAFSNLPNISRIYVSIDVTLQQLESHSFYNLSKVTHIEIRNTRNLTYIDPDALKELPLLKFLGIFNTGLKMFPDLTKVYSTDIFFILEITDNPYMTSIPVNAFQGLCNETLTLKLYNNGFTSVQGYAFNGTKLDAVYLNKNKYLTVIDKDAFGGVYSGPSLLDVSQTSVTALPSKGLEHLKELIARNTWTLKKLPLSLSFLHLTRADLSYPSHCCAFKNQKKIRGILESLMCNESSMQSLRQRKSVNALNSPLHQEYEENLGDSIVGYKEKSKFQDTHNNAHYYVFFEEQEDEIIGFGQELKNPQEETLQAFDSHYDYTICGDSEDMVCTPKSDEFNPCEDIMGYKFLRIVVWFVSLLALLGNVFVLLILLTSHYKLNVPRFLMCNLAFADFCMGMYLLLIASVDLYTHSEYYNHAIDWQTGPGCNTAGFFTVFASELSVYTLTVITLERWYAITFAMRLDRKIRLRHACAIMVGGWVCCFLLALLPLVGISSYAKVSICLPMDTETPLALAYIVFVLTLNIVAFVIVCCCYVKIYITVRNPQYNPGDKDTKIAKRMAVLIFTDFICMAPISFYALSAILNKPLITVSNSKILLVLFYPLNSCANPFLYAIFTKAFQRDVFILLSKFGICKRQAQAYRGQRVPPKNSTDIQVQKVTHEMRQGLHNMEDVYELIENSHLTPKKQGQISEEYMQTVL
Method in brief: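 TSHR-HEK293 cells (800/well) plated 18 h, then compounds with Ro20-1724 and TSH at 1.5 ng/mL final, 30 min at room temperature. cAMP quantified by HTRF (cAMP-d2/anti-cAMP-cryptate, 1 h); 15 concentrations in triplicate.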

[11] = qHTS assay to identify small molecule agonists of the estrogen receptor alpha (ER-alpha) signaling pathway in the presence of an antagonist - cell viability counter screen (AID 1259386);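 note: cells exposed to compounds for 22 h at 37 °C before the viability read; nearly all actives have a fitted effect of over 30% in size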; note: potency is the fitted concentration of half-maximal effect
Method in brief: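 ICI-182,780 at 10.0nM final accompanies the compound titration (15 concentrations, 22hr, 37C) on VM7Luc4E2 cells. The CellTiter-Fluor fluorescence readout runs in the same wells as the luciferase assay.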

[12] = molecular target: Progesterone receptor (Homo sapiens) (UniProt P06401); assay: qHTS assay to identify small molecule agonists of the progesterone receptor (PR) signaling pathway (AID 1346784; calls by dose curve; note: nearly all actives have a fitted effect of over 30% in size)
Chain of Progesterone receptor (Homo sapiens) (P06401 whole entry, looked up): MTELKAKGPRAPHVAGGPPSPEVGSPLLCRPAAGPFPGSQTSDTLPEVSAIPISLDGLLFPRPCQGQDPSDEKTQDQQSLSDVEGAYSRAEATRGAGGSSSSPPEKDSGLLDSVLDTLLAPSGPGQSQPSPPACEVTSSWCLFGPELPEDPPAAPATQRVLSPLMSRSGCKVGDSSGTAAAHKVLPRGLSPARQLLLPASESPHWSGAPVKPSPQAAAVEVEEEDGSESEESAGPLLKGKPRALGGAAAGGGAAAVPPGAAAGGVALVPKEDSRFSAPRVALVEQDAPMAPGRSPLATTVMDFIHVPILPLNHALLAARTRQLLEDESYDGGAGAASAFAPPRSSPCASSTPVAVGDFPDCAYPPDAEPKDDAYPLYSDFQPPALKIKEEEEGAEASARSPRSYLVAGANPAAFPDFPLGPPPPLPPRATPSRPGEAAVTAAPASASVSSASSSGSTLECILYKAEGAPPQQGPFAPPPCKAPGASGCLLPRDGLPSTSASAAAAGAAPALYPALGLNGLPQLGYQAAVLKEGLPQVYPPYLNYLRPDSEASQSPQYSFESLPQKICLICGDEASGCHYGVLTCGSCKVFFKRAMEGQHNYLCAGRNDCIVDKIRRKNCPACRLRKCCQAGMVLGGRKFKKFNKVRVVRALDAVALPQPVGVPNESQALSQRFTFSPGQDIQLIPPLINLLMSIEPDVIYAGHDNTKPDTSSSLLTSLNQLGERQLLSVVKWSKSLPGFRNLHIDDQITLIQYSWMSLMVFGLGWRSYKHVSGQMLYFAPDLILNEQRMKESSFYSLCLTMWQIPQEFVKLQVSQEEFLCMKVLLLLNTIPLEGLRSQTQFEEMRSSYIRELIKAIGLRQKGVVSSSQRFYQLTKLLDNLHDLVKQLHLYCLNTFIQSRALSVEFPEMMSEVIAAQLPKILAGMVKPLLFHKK
Method in brief: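 Compounds were tested for PR agonism in HEK 293T cells bearing a beta-lactamase gene under UAS control. Treatment lasted 16 hr at 37C; signal came from fluorescence of a FRET substrate.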

[13] = molecular target: Progesterone receptor (Homo sapiens) (UniProt P06401); assay: qHTS assay to identify small molecule antagonists of the progesterone receptor (PR) signaling pathway (AID 1346795; active = well fitted inhibition curve with a large enough effect in the signal ratio in the repeat runs, not every such curve was filed as active; the % refers to the signal ratio)
Method in brief: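 In HEK293T cells bearing the PR-UAS-bla reporter, compound effects on promegestone-driven (1 nM) beta-lactamase expression are assessed after 16 hr using a fluorescent FRET substrate incubated 2 hr at room temperature.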

[14] = qHTS assay to identify small molecule HDAC inhibitors (AID 1259364);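 note: wild-type HCT-116 cells with endogenous class I/II HDAC activity; top concentration of the series differs between compounds; nearly all actives have a fitted effect of over 45% in size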
Method in brief: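 Relative class I and II HDAC activity is taken from the luminogenic signal in HCT-116 cells, with compound exposure 2 hr and reagent development 30 min at room temperature.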

[15] = molecular target: Estrogen receptor beta (Homo sapiens) (UniProt Q92731); assay: qHTS assay to identify small molecule agonists of the estrogen receptor beta (ER-beta) signaling pathway (AID 1259377; active = well fitted activation curve with a large enough effect in the signal ratio in the repeat runs, not every such curve was filed as active; the % refers to the signal ratio)
Chain of Estrogen receptor beta (Homo sapiens) (Q92731 whole entry, looked up): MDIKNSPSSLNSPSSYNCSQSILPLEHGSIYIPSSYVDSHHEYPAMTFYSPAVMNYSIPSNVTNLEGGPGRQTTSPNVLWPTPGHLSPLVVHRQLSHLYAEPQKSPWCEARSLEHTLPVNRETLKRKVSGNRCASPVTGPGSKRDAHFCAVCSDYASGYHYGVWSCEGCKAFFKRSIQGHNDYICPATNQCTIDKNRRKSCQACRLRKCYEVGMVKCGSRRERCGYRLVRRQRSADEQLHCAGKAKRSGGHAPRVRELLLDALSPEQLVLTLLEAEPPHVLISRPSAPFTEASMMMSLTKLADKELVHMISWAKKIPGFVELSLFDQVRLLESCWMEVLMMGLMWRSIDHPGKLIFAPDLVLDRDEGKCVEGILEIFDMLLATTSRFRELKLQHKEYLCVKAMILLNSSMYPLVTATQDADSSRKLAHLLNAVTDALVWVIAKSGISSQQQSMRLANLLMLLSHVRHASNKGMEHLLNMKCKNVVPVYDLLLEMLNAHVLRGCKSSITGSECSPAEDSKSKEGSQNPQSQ
Method in brief: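 Read-out: beta-lactamase FRET fluorescence. Cell line: ER-beta-UAS-bla HEK293T in 2% charcoal-stripped FBS. Exposure: 16 hr at 37C. Substrate step: 2 h at room temperature.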

[16] = molecular target: Estrogen receptor beta (Homo sapiens) (UniProt Q92731); assay: qHTS assay to identify small molecule antagonists of the estrogen receptor beta (ER-beta) signaling pathway (AID 1259378; active = well fitted inhibition curve with a large enough effect in the signal ratio in the repeat runs, not every such curve was filed as active; the % refers to the signal ratio)
Method in brief: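 ER-beta-UAS-bla HEK293T cells in 2% charcoal-stripped FBS medium treated with compound plus 1nM final 17-beta-estradiol for 16 hr at 37C. Beta-lactamase reporter read by FRET substrate fluorescence after 2 hours at room temperature.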

[17] = qHTS assay to identify small molecule agonists of the estrogen receptor beta (ER-beta) signaling pathway - cell viability counter screen (AID 1259380); note: nearly all actives have a fitted effect of over 30% in size; note: potency is the fitted concentration of half-maximal effect
Method in brief: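 Cells used were ER-beta-UAS-bla HEK293T in medium with 2% charcoal-stripped FBS. They were treated for 16 hr at 37C. Viability came from CellTiter-Glo luminescence.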

[18] = qHTS assay to identify small molecule antagonists of the estrogen receptor beta (ER-beta) signaling pathway - cell viability counter screen (AID 1259382); note: nearly all actives have a fitted effect of over 55% in size; note: potency is the fitted concentration of half-maximal effect
Method in brief: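 Agonist-stimulated (1nM E2) ER-beta-UAS-bla HEK293T cells are incubated with library compounds for 16 hr at 37C. Cell viability is then assessed in the reporter-assay wells by adding CellTiter-Glo and reading luminescence after 30 min.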

[19] = qHTS assay to identify small molecule agonists or antagonists of the thyroid stimulating hormone receptor (TSHR) signaling pathway - wild type cell line counter screen (AID 1259384; calls by dose curve)
Method in brief: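 Wild-type Hek293 cells, 800/well, 18 h at 37C, then compound with Ro20-1724 for 30 min RT. cAMP by HTRF (cAMP-d2/anti-cAMP cryptate), 1 h RT, fluorescence read. 15 concentrations, triplicates.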

[20] = qHTS assay to identify small molecule agonists of the sonic hedgehog signaling (Shh) pathway - cell viability counter screen (AID 1259366); note: nearly all actives have a fitted effect of over 50% in size; note: potency is the fitted concentration of half-maximal effect
Method in brief: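 Same-well cytotoxicity read. Gli1-Luc reporter 3T3 cells; compounds 24hr, 37C/5% CO2; CellTiter-Fluor fluorescence.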
% is set by controls: 0 for no effect and ±100 for the full control effect.

O=C(O)Cc1sc(-c2ccccc2)nc1-c1ccc(Cl)cc1
inactive: Potency [1] | Potency [2] | outcome [3] | Potency [4] | outcome [5] | Potency [6] | Potency [7] | Potency [8] | Potency [9] | Potency [10] | Potency [11] | outcome [12] | Potency [13]

CC[C@H](C)[C@H](N)C(=O)O
inactive: Potency [1] | Potency [2] | Potency [14] | Potency [4] | outcome [5] | Potency [6] | Potency [15] | Potency [16] | Potency [7] | Potency [17] | Potency [18] | Potency [9] | Potency [19] | Potency [10] | Potency [11] | outcome [12]

CNCC[C@@H](Oc1ccccc1C)c1ccccc1
inactive: Potency [1] | Potency [2] | Potency [14] | Potency [20] | Potency [4] | outcome [5] | Potency [7] | Potency [8] | Potency [9] | Potency [19] | Potency [11]
active: Potency [17] 26.6 µM | Potency [18] 23.7 µM

CC(=O)NCCCS(=O)(=O)O
inactive: Potency [1] | Potency [2] | Potency [14] | outcome [3] | Potency [4] | Potency [6] | Potency [15] | Potency [16] | Potency [7] | Potency [17] | Potency [18] | Potency [9] | Potency [10] | Potency [11] | outcome [12]

C=CC[N+]1([C@H]2C[C@H]3[C@@H]4CC[C@H]5C[C@H](OC(C)=O)[C@@H](N6CCCCC6)C[C@]5(C)[C@H]4CC[C@]3(C)[C@H]2OC(=O)CC)CCCCC1
inactive: Potency [1] | PLD induction [2] -0.411% [at 7.66 µM] | Potency [14] | Potency [20] | Potency [6] | Potency [7] | Potency [17] | Potency [18] | Potency [9] | Potency [19] | Potency [10] | Potency [11]

COc1ccc2[nH]c(S(=O)Cc3ncc(C)c(OC)c3C)nc2n1 (stereo not drawn)
inactive: Potency [1] | Potency [2] | Potency [14] | outcome [3] | Potency [20] | Potency [4] | outcome [5] | Potency [6] | Potency [7] | Potency [17] | Potency [18] | Potency [9] | Potency [11]

O=C(O)COC(=O)Cc1ccccc1Nc1c(Cl)cccc1Cl
inactive: Potency [1] | Potency [2] | Potency [14] | outcome [3] | Potency [20] | Potency [6] | Potency [15] | Potency [7] | Potency [8] | Potency [9] | Potency [19] | Potency [10] | Potency [11]

Cc1ccccc1N=Nc1ccc(N=Nc2c(O)ccc3ccccc23)c(C)c1
inactive: Potency [1] | Potency [2] | Potency [14] | outcome [3] | Potency [4] | outcome [5] | Potency [6] | Potency [17] | Potency [18] | Potency [9] | Potency [10] | Potency [11] | outcome [12] | Potency [13]

CCOc1nc2cccc(C(=O)O)c2n1Cc1ccc(-c2ccccc2-c2nn[nH]n2)cc1
inactive: Potency [1] | Potency [2] | Potency [14] | outcome [3] | Potency [20] | Potency [4] | outcome [5] | Potency [6] | Potency [15] | Potency [16] | Potency [7] | Potency [8] | Potency [18] | Potency [9] | Potency [10] | outcome [12] | Potency [13]

C=Cc1c(C)c2cc3[nH]c(cc4nc(cc5nc(cc1[nH]2)C(C)=C5CCC(=O)O)C(CCC(=O)O)=C4C)c(C)c3C=C
active: Potency [20] 13.3 µM | Potency [7] 21.1 µM | Potency [11] 26.6 µM
inactive: Potency [1] | Potency [2] | Potency [14] | outcome [3] | outcome [5] | Potency [15] | Potency [16] | Potency [17] | Potency [18] | Potency [9] | Potency [19] | Potency [10] | outcome [12] | Potency [13]

Cc1ccc(C(=O)C(C)CN2CCCCC2)cc1 (stereo not drawn)
inactive: Potency [1] | Potency [2] | Potency [14] | outcome [3] | Potency [20] | outcome [5] | Potency [6] | Potency [15] | Potency [16] | Potency [7] | Potency [18] | Potency [9] | Potency [19] | Potency [10] | Potency [11] | outcome [12] | Potency [13]

CN1CCC(OC(c2ccccc2)c2ccccc2)CC1
inactive: Potency [1] | Potency [2] | Potency [14] | outcome [3] | outcome [5] | Potency [7] | Potency [17] | Potency [18] | Potency [9] | Potency [19] | Potency [10] | Potency [11] | outcome [12] | Potency [13]

O=C(O)[C@@H]1[C@H]2C[C@H]3c4[nH]c5ccccc5c4CCN3C[C@@H]2CC[C@@H]1O
inactive: Potency [1] | Potency [2] | Potency [14] | outcome [5] | Potency [6] | Potency [7] | Potency [8] | Potency [18] | Potency [9] | Potency [19] | Potency [10] | Potency [11] | outcome [12] | Potency [13]

O=C(NN1CCCC1)NS(=O)(=O)c1ccc(Cl)cc1
inactive: Potency [1] | PLD induction [2] 14% [at 7.66 µM] | Potency [14] | outcome [3] | Potency [20] | Potency [4] | Potency [6] | Potency [15] | Potency [16] | Potency [7] | Potency [18] | Potency [9] | Potency [19] | Potency [10] | Potency [11] | outcome [12] | Potency [13]

CCOC(=O)C1=C(C)NC(C)=C(C(=O)OC)C1c1cccc([N+](=O)[O-])c1 (stereo not drawn)
inactive: Potency [1] | Potency [2] | Potency [14] | outcome [3] | outcome [5] | Potency [15] | Potency [16] | Potency [7] | Potency [17] | Potency [18] | Potency [9] | Potency [19] | Potency [10] | Potency [11] | outcome [12]

CCCCOc1cc(C(=O)OCCN(CC)CC)ccc1N
inactive: Potency [1] | Potency [2] | outcome [3] | Potency [20] | Potency [4] | outcome [5] | Potency [6] | Potency [15] | Potency [16] | Potency [7] | Potency [17] | Potency [18] | Potency [9] | Potency [11] | outcome [12]

CCN(CC)CCNC(C(=O)OCCC(C)C)c1ccccc1 (stereo not drawn)
inactive: Potency [1] | Potency [2] | Potency [14] | outcome [3] | Potency [20] | Potency [4] | outcome [5] | Potency [6] | Potency [15] | Potency [16] | Potency [7] | Potency [18] | Potency [9] | Potency [19] | Potency [10] | Potency [11] | outcome [12] | Potency [13]
